Data published in PubChem BioAssay.
“And” between values parts separate entries of the source, which are not always exact repeats. Identical values can stand only once. Results filed as inconclusive are left out. The source made the active and inactive calls. Rule as the data show it, unless noted: active = inhibition above about 80%; inactive = the rest.

Legend:
[1] = viability loss in pontine glioma line – cell-based, SU-DIPG-XIII, MIPE4.0, CellTiter-Glo, qHTS, dose response (AID 1347061; cut-off not given, nearly all actives have AC50 up to about 37 µM;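 also: cells exposed to compound for 48 hours before readout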); details: CellTiter-Glo ATP luminescence
[2] = viability loss in pontine glioma line – cell-based, SU-DIPG-IV, MIPE4.0, CellTiter-Glo, qHTS, dose response (AID 1347063; cut-off not given, nearly all actives have AC50 up to about 30 µM;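 also: compound exposure lasted 48 hours before the viability readout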); details: CellTiter-Glo ATP luminescence
[3] = growth inhibition of DIPG cells – cell-based, MIPE4.0 library, CellTiter-Glo luminescence, qHTS (AID 1347066; cut-off not given, nearly all actives have AC50 up to about 30 µM;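 also: cells exposed to compound for 48 hours before readout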); details: SU-DIPG-VI viability, CellTiter-Glo ATP luminescence
[4] = viability loss with induced miR-34 in A549 – imaging, A549 dox-inducible miR-34, nuclei and caspase counts, primary screen (AID 1347080;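 active = compounds whose cell count with miR-34 switched on is under 0.7 times the count with it off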); details: A549 miR-34 inducible, Hoechst nuclei count, 48 h
[5] = compounds altering HSF1 focus formation in cells – imaging, Selleck Cancer Library (AID 1347162; in the data active = plate-normalised HSF1 focus index below about 0.46); details: human cells, HSF1 nuclear foci imaging, at 10 µM; SSMD: measured here: HSF1 foci SSMD mean; cell count: measured here: cell number; plate-normalised HSF1 focus index: stronger effect = lower value
[6] = MELAS cybrid and Rieske KO viability enhancers – cell-based, MELAS cybrids, Rieske KO mouse fibroblasts, CellTiter-Glo, primary screen (AID 1508586;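 active = mean z-score across replicates of 1.96 or higher in either the MELAS or the Rieske mutant cell line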;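 also: z relative to plate mean and SD of compound and empty wells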); details: low glucose
[7] = growth inhibition, single agent or in combination, cell-based, chromothripsis tumors, cisplatin or BGB combos (AID 1671449); details: LFS_MB_P medulloblastoma cells;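 also: cells exposed for 96 hours; 0% = vehicle DMSO and 100% = killing by high DMSO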
[8] = growth inhibition, single agent and combos, cell-based, chromothripsis tumors, cisplatin or BGB combos (AID 1671450); details: HDN33 neuroblastoma cells, stronger effect = higher value;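 also: cells exposed to compound for four days; 0% = vehicle DMSO and 100% = cell killing by high DMSO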
[9] = growth inhibition, single agents and combos, ICB984, cell-based, cisplatin or BGB combos, synergistic combos for chromothripsis tumors (AID 1671451; call rule not given here;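 also: cells exposed for 96 hours before readout; 0% = vehicle DMSO and 100% = killing by high DMSO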); details: ICB984 medulloblastoma cells, drug combinations, stronger effect = higher value
[10] = growth inhibition, single agents and combos, HTB85, cell-based, BGB or cisplatin IC20 combos, synergistic combos for chromothripsis tumors (AID 1671453); details: HTB85 osteosarcoma cells, drug combinations, stronger effect = higher value;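 also: cells exposed for 96 hours before readout; 0% = vehicle DMSO and 100% = high DMSO killing control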
[11] = growth inhibition, MDA-MB-436, cell-based, BGB or cisplatin combos, synergistic combos for chromothripsis tumors (AID 1671458; call rule not given here;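 also: cells exposed for 96 hours; 0% = vehicle DMSO and 100% = killing by high DMSO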); details: MDA-MB-436 breast carcinoma growth inhibition, drug combinations, stronger effect = higher value
[12] = BT084 cell growth, single and combined drugs, ICGC_MB145, cisplatin and BGB IC40 combos (AID 1671461); details: BT084 medulloblastoma cells, drug combinations, stronger effect = higher value;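 also: cells exposed to drugs for 96 hours; 0% = vehicle DMSO and 100% = high DMSO full killing control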
[13] = RCMB18 cell growth, single agent and combined, cisplatin and BGB IC40 combos (AID 1671462); details: RCMB18 medulloblastoma cells, stronger effect = higher value;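 also: cells exposed to compound for four days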
[14] = CRL1545 cell growth, single agent and combined, cisplatin and BGB IC20 combos (AID 1671464); details: CRL1545 osteosarcoma cells, stronger effect = higher value;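 also: cells exposed to compound for 96 hours before readout; 0% = vehicle DMSO and 100% = high DMSO killing control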
[15] = viability loss in pontine glioma line – cell-based, JHH-DIPG-1, MIPE4.0, CellTiter-Glo, qHTS, dose response (AID 1347062; cut-off not given, nearly all actives have AC50 up to about 27 µM); details: JHH-DIPG-1 viability, CellTiter-Glo ATP luminescence
[16] = stronger effect = lower value, cell number ratio, induced over uninduced
[17] = measured here: relative caspase fold change +Dox/-Dox
[18] = measured here: total cells with miR-34 induction, stronger effect = lower value
[19] = measured here: total cells without miR-34 induction
[20] = MELAS cybrid survival, CellTiter-Glo 48 h, stronger effect = higher value
[21] = Rieske KO mouse fibroblast survival, CellTiter-Glo 72 h
[22] = measured here: with BGB IC20 combination, at 0.5 µM
[23] = measured here: with cisplatin IC20 combination, at 0.5 µM

CNCc1ccc(-c2[nH]c3cc(F)cc4c3c2CCNC4=O)cc1
outcome [1]: inactive
outcome [2]: inactive
outcome [3]: inactive
fold change [4, 16]: 0.956 (inactive)
fold change [4, 17]: 1.62
cell count [4, 18]: 6530
cell count [4, 19]: 6840
SSMD [5]: 2.12
cell count [5]: 7610
plate-normalised HSF1 focus index [5]: 1.13 (inactive)
z-score [6, 20]: -0.49 (inactive)
z-score [6, 21]: -0.266
inhibition ([7]; at 0.5 µM, stronger effect = higher value): 11.2% (inactive) and -4.36% (inactive)
inhibition ([7]; measured here: combination with BGB IC20, at 0.005 µM): -33.6% and -11.5%
inhibition ([7]; measured here: combination with BGB IC40, at 0.005 µM): -21.8% and 22.8%
inhibition ([7]; measured here: combination with BGB IC40, at 0.05 µM): -33.3% and -12.4%
inhibition ([7]; measured here: combination with cisplatin, at 0.5 µM, stronger effect = higher value): -17.5% and -5.55%
inhibition ([7]; measured here: combination with cisplatin, at 5 µM, stronger effect = higher value): -45.3% and -35.9%
inhibition ([8]; BGB combo, at 5 µM): -25.2% and 11.9%
inhibition ([8]; at 0.5 µM): -14.8% (inactive) and 14.3% (inactive)
inhibition ([8]; cisplatin combo, at 5 µM): -4.69% and 14.3%
inhibition [8, 22]: -21.7% and 13.3%
inhibition [8, 23]: -14.7% and 11.6%
inhibition ([8]; single agent, at 5 µM): 9.94% and 30.8%
inhibition ([9]; BGB IC20 combo, at 0.005 µM): -15.3% and 7.74%
inhibition ([9]; BGB IC40 combo, at 0.005 µM): -14.9% and -10.3%
inhibition ([9]; BGB IC40 combo, at 0.05 µM): -15.6% and -2.1%
inhibition ([9]; at 0.5 µM): -18% (inactive) and -11.9% (inactive)
inhibition ([9]; cisplatin combo, at 0.05 µM): -19.7% and -5.77%
inhibition ([9]; cisplatin combo, at 0.5 µM): -11.2% and -6.08%
inhibition ([9]; cisplatin combo, at 5 µM): -48.3% and -31.5%
inhibition ([9]; measured here: 5 uM single agent, at 5 µM): 4.24% and 12.5%
inhibition ([10]; at 0.5 µM): -0.57% (inactive) and 3.23% (inactive)
inhibition ([10]; measured here: with BGB IC20, at 0.5 µM): -24.5% and -14.6%
inhibition ([10]; measured here: with BGB IC20, at 5 µM): -20.2% and -0.361%
inhibition ([10]; measured here: with cisplatin IC20, at 0.5 µM): 6.68% and 16.2%
inhibition ([10]; measured here: with cisplatin IC20, at 5 µM): -9.57% and 9.16%
inhibition ([10]; single agent, at 5 µM): -2.29% and 13.1%
inhibition ([11]; at 0.5 µM): 2.86% (inactive) and 14.9% (inactive)
inhibition ([11]; measured here: BGB combination, at 0.5 µM): -19.1% and 0.063%
inhibition ([11]; measured here: BGB combination, at 5 µM): -12.9% and -16%
inhibition ([11]; measured here: cisplatin combination, at 0.5 µM): 9.87% and 19.6%
inhibition ([11]; measured here: cisplatin combination, at 5 µM): 31.2% and 24.2%
inhibition ([12]; at 0.5 µM): -22% (inactive) and 7.71% (inactive)
inhibition ([12]; cisplatin combination, at 0.5 µM): -60.7% and -23.3%
inhibition ([12]; cisplatin combination, at 5 µM): -41.6% and -18%
inhibition ([12]; measured here: BGB IC40 combination 0.05 uM, at 0.05 µM): 24.6% and 0.2%
inhibition ([12]; single agent, at 5 µM): -4.29% and -11.5%
inhibition ([13]; at 0.5 µM): -28.5% (inactive) and -5.9% (inactive)
inhibition ([13]; cisplatin combo, at 5 µM): -30.1% and -29%
inhibition ([13]; measured here: BGB IC40 combination, at 0.05 µM): -11.1% and 4.25%
inhibition ([13]; measured here: combination with cisplatin, at 0.5 µM): -71.1% and 1.49%
inhibition ([13]; single agent, at 5 µM): -19.5% and -1.31%
inhibition ([14]; at 0.5 µM): 3.62% (inactive) and -10.7% (inactive)
inhibition [14, 22]: -15.5% and 1.35%
inhibition [14, 23]: 11.8% and -18.6%
inhibition ([14]; single agent, at 0.05 µM): 15.8% and 33%
inhibition ([14]; single agent, at 5 µM): 1.41% and -6.63%

Cc1coc2c1C(=O)C(=O)c1c-2ccc2c(C)cccc12
outcome [1]: inactive
outcome [15]: inactive
fold change [4, 16]: 0.847 (inactive)
fold change [4, 17]: 1.93
cell count [4, 18]: 7470
cell count [4, 19]: 8830
z-score [6, 20]: -0.324 (inactive)
z-score [6, 21]: -1
